# Test results reported in PubChem BioAssay.
# Tests used:
# [1] = target: Tumor necrosis factor receptor superfamily member 10B (Homo sapiens) (UniProt O14763); test: viability loss of caspase-8 NB7 cells with TRAIL – with/without TRAIL, luminescence panel, confirmation (AID 651596); conditions: NB7 neuroblastoma + caspase-8, TRAIL sensitization, NB7 Caspase-8, with TRAIL, mean of runs, at 10 µM, stronger effect = higher value
# [2] = as above; conditions: NB7 neuroblastoma + caspase-8, without TRAIL, NB7 Caspase-8, without TRAIL, mean of runs, at 10 µM
# Sequence of Tumor necrosis factor receptor superfamily member 10B (Homo sapiens) (O14763 whole entry, looked up): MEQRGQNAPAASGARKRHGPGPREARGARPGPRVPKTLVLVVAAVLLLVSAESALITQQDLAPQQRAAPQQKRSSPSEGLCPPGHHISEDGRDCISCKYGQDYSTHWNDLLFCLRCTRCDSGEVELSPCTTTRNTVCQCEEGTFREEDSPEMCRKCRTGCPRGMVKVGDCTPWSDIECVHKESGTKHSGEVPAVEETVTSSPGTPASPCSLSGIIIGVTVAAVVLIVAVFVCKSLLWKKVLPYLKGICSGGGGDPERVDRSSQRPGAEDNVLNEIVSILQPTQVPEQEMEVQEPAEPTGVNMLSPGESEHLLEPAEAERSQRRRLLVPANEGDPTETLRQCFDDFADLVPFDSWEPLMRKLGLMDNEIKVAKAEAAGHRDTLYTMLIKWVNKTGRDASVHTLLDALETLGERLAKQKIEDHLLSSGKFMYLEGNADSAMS
Compound,activity [1] [%],activity [2] [%]
Cc1csc(N/N=C/c2ccccn2)n1,59.2,69.7
O=C(Oc1c(CN2CCOCC2)cc(Cl)c2cccnc12)c1ccc(F)cc1,53.5,56.1
O=C(Nc1ccc(-c2cn3ccccc3n2)cc1)c1cccs1,76.2,66.1
Cc1nc(-c2ccc(NC(=O)c3ccc(Br)o3)cc2)cs1,68.5,67.5
COc1ccc(C2NN=C(c3ccc(C)cc3)S2)cc1 (stereo unspecified),51.8,42.1
CCN(CC)S(=O)(=O)c1cc(C(=O)OCC(=O)Nc2ccc(-c3nc4ccc(C)cc4s3)cc2)ccc1F,73.7,74.2
COc1cccc(Nc2nc(N)nc(CCl)n2)c1,98.4,92
Cc1ccc(C(=O)COC(=O)c2ccc3c(c2)C(=O)N(c2cccc4ncccc24)C3=O)cc1,54.7,43.5
O=C(Nc1ccc(N2CCN(C(=O)c3ccccc3)CC2)cc1)c1cc2ccccc2o1,70.8,50.3
Cc1[nH]cnc1C(=O)N/N=C/c1c(Cl)cccc1Cl,58.7,57.6
COc1ccc(/C=N\n2nnc3ccccc32)cc1,53.3,42.7
CCC(C(=O)O/N=C(\N)c1ccc(C)cc1)c1ccccc1 (stereo unspecified),65.2,77.5
Cc1ccc(NC(=S)c2nc3ccccc3s2)cc1,30.7,33.8
COc1ccc(-c2ccc3c(c2)S(=O)(=O)c2cccc(C(=O)NCCOc4ccccc4Cl)c2C3=O)cc1OC,91.2,77.8
N/C(CCS(=O)(=O)c1ccc(Cl)cc1)=N\OC(=O)c1ccc(Cl)cc1,98.2,93.3
COc1ccccc1Nc1nc(N)nc(CCl)n1,98.8,96.4
O=C(COc1ccccc1)Nc1cccc(-c2ccc(N3CCOCC3)nn2)c1,72.7,77.8
CCc1n[n+](CC(=O)c2ccccc2)c(N)s1,44.6,35.9
CCN1CCN(Cc2ccc(NC(=O)c3cc(NC(=O)c4cncc(-c5ccc(C#N)cc5)c4)cc(OC)c3)cc2C(F)(F)F)CC1,58,98.7
COc1ccc(NC(=O)c2ccc(OC)cc2)cc1,54.2,42.5
Cc1ccc(C(=O)OCn2ncc(Cl)c(Cl)c2=O)cc1,100,100
Nc1ncnc2c(C3OC(CO)C(O)C3O)c[nH]c12 (stereo unspecified),95.2,98.7
CCCc1cc(=O)[nH]c(SCC(=O)Nc2sc(C(N)=O)c(C)c2C(=O)OCCOC)n1,84.6,86.4
Cc1ccc(-n2nnc(-c3nccn3C)n2)cc1,74.7,77.1
Cn1c(NC(=O)c2ccc(F)cc2)nc2ccccc21,45.1,57.1

Compound,activity [1] [%],activity [2] [%]
Cc1ccc(-c2nc(-c3ccncc3)no2)c(Cl)c1,63,57.1
O=C(/C=C/Nc1ccccc1)c1ccccc1,63.1,44.8
Nc1nn2cc(-c3ccccc3)nc2c2ccccc12,54.7,53.4
O=C(Nc1nc2c(s1)CCCC2)c1ccc(Br)o1,73.7,88.6
COc1ccc2sc(NC(=O)c3ccco3)nc2c1,68.9,74.8
CCOc1ccc(C(=O)Nc2ccc3[nH]ncc3c2)cc1,82.6,82.7
CC(=O)CSc1ccc(-c2nc3ccccc3[nH]2)cn1,92.1,92.5
COc1ccc2nc(NC(=O)c3ccc([N+](=O)[O-])o3)sc2c1,37.6,77.8
COc1cc(OC)cc(-c2cc3ccc(F)cc3cn2)c1,65.9,60.2
CCCOc1ccc(-c2nc(N3CCN(C)CC3)c3ccccc3n2)cc1,71,67.7
CC1CCN(S(=O)(=O)c2ccc3c(c2)C(=NO)c2cc(S(=O)(=O)N4CCC(C)CC4)ccc2-3)CC1,98.2,99
O=C(Nc1nc2c(F)cc(F)cc2s1)c1ccccn1,61.9,64.5
Cc1cc(C(=O)Cn2nnc3ccccc3c2=O)c(C)n1Cc1cccs1,65.1,58.3
COc1ccc(/C(N)=N/OC(=O)c2ccc3c(c2)OCO3)cc1OC,94.2,95.1
O=C(Nc1ccc2nc3ccccc3nc2c1)c1ccccc1,47,32.9
Cc1cc(C)cc(C(=O)Nc2nc3ccccc3[nH]2)c1,78.7,72.5
Cc1ccc(NC(=O)c2ccc3c(c2)OCCO3)nc1,76.8,77.2
COc1ccc(-c2cn3cc(C)ccc3n2)cc1Br,82.2,77.3
O=C(Nc1cnn(C23CC4CC(CC(C4)C2)C3)c1)c1cnn2c(C(F)(F)F)cc(-c3ccco3)nc12,76.4,70.3
O=C(Cn1ncc(Cl)c(Cl)c1=O)NC(=O)NC1CCCCC1,99.3,99.3
CCC(C)c1ccc2oc(-c3ccc(NC(=O)Cn4cnc5c(=O)n(C)c(=O)n(C)c54)cc3)nc2c1 (stereo unspecified),85.3,66.9
CC(C)(C)OC(=O)NCCCC[C@H](NC(=O)c1[nH]cnc1C(=O)N[C@@H](Cc1ccccc1)C(=O)OC(C)(C)C)C(=O)OC(C)(C)C,84,64.7
C=C1C(=O)OC2C=C(CO)C3OC3C3OC3(C)CC(OC(=O)/C(=C/C)COC(C)=O)C12 (stereo unspecified),70.1,81
Cc1nc2sc(-c3ccccc3)cc2c(=O)[nH]1,74.1,73.8
CCOc1ccc(C(C)=O)cc1COC(=O)c1cnc(Cl)c(Cl)c1,97.6,79.1

Compound,activity [1] [%],activity [2] [%]
O=C(CCl)N(CCc1ccccc1)CCc1ccccc1,99.4,98.2
COc1ccc(NC(=O)c2ccc(C)cc2)cc1,66.1,60.3
CC(=O)Nc1ccc(C=NNc2nnc(NN=Cc3ccc(NC(C)=O)cc3)c3ccccc23)cc1,68.6,67.4
COc1ccc(C(=O)c2c[nH]c3ccccc23)cc1,45.4,26.6
Cc1ccc(C(=O)Nc2ccc(Cl)cc2C)c(Cl)c1,56.7,39.9
CC(C)c1ccc(C(=O)Nc2cccnc2)cc1,57.1,56.2
O=Cc1s/c(=N\S(=O)(=O)c2ccccc2)n(CCCCl)c1Cl,94.2,88.6
O=C(CCl)Nc1ccccc1Sc1ccccc1,83.2,87.8
CCn1c(=O)c([N+](=O)[O-])c(Cl)c2ccccc21,83.6,70.1
O=C(NC(=S)Nc1ccc(Br)cn1)c1cccs1,71.7,73.2
O=C(Nc1ccccc1NC(=O)c1c(F)c(F)c(F)c(F)c1F)c1c(F)c(F)c(F)c(F)c1F,90.2,96.2
Cc1ccc2nc(NC(=O)c3cccs3)sc2c1,72.1,71.2
O=C(Nc1nc2cc3c(cc2s1)OCCO3)c1ccc([N+](=O)[O-])o1,63.8,84.1
Cc1cccc(/C=N/Nc2nncc3ccccc23)c1,80.9,69.2
Oc1ccc(-c2nc3ccccc3s2)cc1,47.5,47.9
Cc1ccc(-c2nn3c(C)nnc3c3ccccc23)cc1S(=O)(=O)NCc1ccccc1,48.2,51.6
COc1ccc2c(c1OC)C(=O)N(c1cccc(C)c1)C2,66.9,57.9
O=C(COc1ccc(CO)cc1Cl)Nc1ccc(F)cc1,44.5,47.6
c1ccc(COc2ncnc3c2ncn3CCCNCC(c2ccccc2)c2ccccc2)cc1,18.2,41.5
CCc1c(C)[nH]c2c(C)cccc2c1=O,56.4,64.3
COc1cccc(/C=N/Nc2nn3cnnc3c3ccccc23)c1,62,61.4
COC(=O)c1ccc(-c2nc3ccccc3[nH]2)cc1,80.7,84.4
Cc1cccc(N2CCN(C(=S)Nc3ccc4nc(N5CCN(C)CC5)cc(C)c4c3)CC2C)c1 (stereo unspecified),75.8,98
O=c1c2sc(-c3ccccc3)cc2nc2n1CCC2,46.9,50
O=c1c2c(nc3cc(-c4ccc(F)cc4)[nH]n13)CCCC2,71.5,68.3

Compound,activity [1] [%],activity [2] [%]
COc1cccc(/C=C2\CCc3ccccc3C2=O)c1,83.4,78.5
COc1ccc(C(=O)N/N=C(/C)c2cccc(NC(=O)c3ccccc3F)c2)cc1,53.5,62.1
CC(C)Oc1ccc(C(=O)NC2=NCCS2)cc1,57.7,61.8
CCC(C)c1ccc(NC(=O)c2ccco2)cc1 (stereo unspecified),81.5,82.8
CCCCNC(=O)c1ccc(Cn2c(=S)[nH]c3c([nH]c4ccc(OC)cc43)c2=O)cc1,76.7,63.2
C=C1CC(COc2cc(=O)oc3ccccc23)(c2ccccc2)OC1=O (stereo unspecified),89.5,96.5
Cc1cccc(Nc2nc(N)nc(CCl)n2)c1C,99,98.3
O=C(Cn1c2ccccc2c(=O)c2ccccc21)N/N=C/c1cc([N+](=O)[O-])ccc1N1CCCCCC1,49.8,48
COc1cccc(C(=O)/C=C2\Sc3ccccc3N2C)c1,56.7,29.4
CCN1CCCC1CNC(=O)c1ccc2c(c1)NC(=O)/C(=C\c1ccc(C)cc1)S2 (stereo unspecified),89.7,98.9
O=C(CSc1nnc(-c2ccccc2Cl)o1)Nc1ccccn1,68.8,74
CC(C)(C)NC(=O)C(c1ccncc1)n1c(-c2ccc(C(F)(F)F)cc2)nc2ccccc21 (stereo unspecified),74.4,85.8
Cc1cc(C(=O)COC(=O)c2cccnc2Cl)c(C)n1C,62.8,40.4
COc1ccc(CSc2nc3ccccc3[nH]2)cc1,70.8,83.3
CSc1ccc(/C=N/NC(=O)c2cccc(O)c2)cc1,78.8,71
CCCCCCCCCCCCCCC[C@@H](O)[C@@H](N)CO,84.5,79.7
NC(c1csc(NC(=O)Nc2ccc(OC(F)(F)F)cc2)n1)C1CCCCC1 (stereo unspecified),63.7,92.2
Cc1ccc(NC(=O)N2CCc3ccccc32)cc1C,71.9,66.1
Cc1ccc2nc(-c3cccc(N)c3)[nH]c2c1,71.5,59.6
Cc1cccc(NC(=O)c2cnc3ccccn3c2=O)c1,69,62.9
CNc1ncnc(Sc2nc(N)nc3nc[nH]c23)c1[N+](=O)[O-],72,77.6
O=C(Nc1ccccn1)c1ccc(-c2ccccc2)cc1,87.6,88.4
Cc1cc(C(=O)COC(=O)c2n[nH]c3ccccc23)c(C)n1CC1CCCO1 (stereo unspecified),77.5,75.2
